Records with an inconclusive call do not appear. The source made the active and inactive calls. Calls come from the whole dose curve; as a rule, active = well fitted inhibition curve with a large enough effect; inconclusive = small, poorly fitted or top-dose-only effect; inactive = flat fitted curve, though single readings scatter.

What all share (assay): qHTS profiling for inhibitors of Plasmodium falciparum proliferation (AID 504749); note: nearly all actives have a fitted effect of over 60% in size
What all share (settings): P. falciparum in erythrocytes, SYBR Green DNA, 72 h; series mostly up to 28.7 µM
(In general: In qHTS, concentration-response curves come from the screen itself.)

For one assay, the system named is CP194. In a few lines: (§1)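 Three-day growth assay of blood-stage parasites in erythrocytes (0.3% parasitemia, 2.5% hematocrit) at 37 C, 5% CO2, quantified by SYBR Green DNA staining after overnight detergent lysis.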
A further assay has as its system CP201. In a few lines: as §1
A further assay relates to CP203. In a few lines:
as §1

A further assay deals with CP211. In a few lines: as §1
The test system of the next assay is CP215. In a few lines: as §1
A further assay deals with CP217. A digest of the protocol:
as §1

The next assay has as its system CP237. In a few lines: as §1
In another assay the test system is CP238. In a few lines: as §1
A further assay deals with CP247. A digest of the protocol: as §1
The next assay relates to CP250. In a few lines:
as §1
Potency is the fitted concentration of half-maximal effect.

For `NS(=O)(=O)c1cc2c(cc1Cl)NC(C1CC3C=CC1C3)NS2(=O)=O` (stereo not given), the Potency entry in the assay on CP194, in the assay with CP201, in the assay with CP203, with CP211, in the assay with CP215 and in the assay on CP217 was “inactive” throughout. In addition, the Potency result in the assay with CP237, in the assay on CP238, in the assay with CP247 and in the assay with CP250 was “inactive” each time.

As to `c1cnc(N2CCN(Cc3ccc4c(c3)OCO4)CC2)nc1`, the Potency entry in the assay on CP194, in the assay with CP201, in the assay with CP203, in the assay with CP211, in the assay on CP215 and in the assay on CP217 was “inactive” in each case. Also, the Potency entry in the assay on CP237, with CP238, in the assay on CP247 and in the assay on CP250 was “inactive” throughout.

Consider `CN1CCN(CC(=O)N2c3ccccc3C(=O)Nc3cccnc32)CC1`, for which the Potency result with CP194, in the assay with CP201, in the assay with CP203, with CP211, with CP215 and in the assay on CP217 was “inactive” in each case. The Potency entry with CP237, in the assay on CP238, in the assay with CP247 and in the assay on CP250 was “inactive” each time.

`Cc1nc2c([nH]1)c(=O)n(C)c(=O)n2Cc1ccco1`: the Potency entry in the assay with CP194, in the assay with CP201, with CP203, in the assay with CP211, in the assay on CP215 and with CP217 was “inactive” in each case. Also, the Potency result in the assay with CP237, with CP238, with CP247 and in the assay on CP250 was “inactive” in each case.

As to `Cc1ccc(S(=O)(=O)NC(=O)NN2CCCCCC2)cc1`, the Potency entry in the assay with CP194, in the assay on CP201, in the assay with CP203, in the assay with CP211, in the assay with CP215 and with CP217 was “inactive” throughout. Further, the Potency entry in the assay on CP237, in the assay with CP238, with CP247 and in the assay with CP250 was “inactive” each time.

As to `CCCCOCCOCCOCc1cc2c(cc1CCC)OCO2`, the Potency result in the assay on CP194, in the assay on CP201, with CP203, with CP211, in the assay with CP215 and in the assay on CP217 was “inactive” throughout. Besides, the Potency entry in the assay with CP237, in the assay on CP238, in the assay with CP247 and in the assay on CP250 was “inactive” throughout.

In the case of `C[N+](C)(C)CCCCCCCCCC[N+](C)(C)C`, the Potency in the assay on CP194 is 2.13 µM (active); with CP201 it was 3.38 µM (active); in the assay with CP203 it was 1.69 µM (active); in the assay with CP211 it was 1.69 µM (active); in the assay with CP215, 4.26 µM (active); in the assay with CP217, 3.55 µM (active). Besides, the Potency in the assay with CP237 is 3.16 µM (active); in the assay on CP238 it was 5.01 µM (active); in the assay on CP247, 5.01 µM (active); in the assay on CP250, 7.08 µM (active).

In the case of `CSc1ccc(C(=O)c2[nH]c(=O)[nH]c2C)cc1`, the Potency entry with CP194, in the assay with CP201, in the assay on CP203, with CP211, with CP215 and in the assay with CP217 was “inactive” throughout. Also, the Potency result in the assay with CP237, with CP238, in the assay on CP247 and with CP250 was “inactive” in each case.

Consider `CCCCNc1c(C(=O)OCC)c(C)nc2c1cnn2CC`, for which the Potency entry in the assay with CP194, in the assay on CP201, with CP203, with CP211, in the assay on CP215 and with CP217 was “inactive” each time. Also, the Potency result in the assay with CP237, in the assay with CP238, in the assay with CP247 and in the assay with CP250 was “inactive” throughout.

Turning to `O=c1[nH]c(=O)n([C@H]2C[C@H](O)[C@@H](CO)O2)cc1Br`, the Potency result in the assay with CP194, in the assay with CP201, in the assay with CP203, in the assay on CP211, in the assay on CP215 and in the assay with CP217 was “inactive” each time. In addition, the Potency result in the assay on CP237, in the assay on CP238, with CP247 and with CP250 was “inactive” in each case.

As for `COc1ccc([C@@H]2Sc3ccccc3N(CCN(C)C)C(=O)[C@@H]2OC(C)=O)cc1`, the Potency result in the assay with CP194, with CP201, in the assay on CP203, in the assay on CP211, in the assay with CP215 and with CP217 was “inactive” throughout. For the same compound, the Potency result in the assay with CP237, in the assay on CP238, in the assay on CP247 and in the assay on CP250 was “inactive” throughout.

For `COCC(=O)O[C@]1(CCN(C)CCCc2nc3ccccc3[nH]2)CCc2cc(F)ccc2[C@@H]1C(C)C`, the Potency in the assay with CP194 is 6.01 µM (active); in the assay with CP201 it was 8.49 µM (active); in the assay with CP203, 1.9 µM (active); with CP211, 4.26 µM (active); in the assay on CP215, 4.26 µM (active); in the assay with CP217 it was 2.51 µM (active). The Potency with CP237 is 0.199 µM (active); in the assay with CP238, 4.47 µM (active); with CP247, 3.55 µM (active); in the assay on CP250, 4.47 µM (active).

For the compound `O=C(O)CN(CCN(CC(=O)O)CC(=O)O)CCN(CC(=O)O)CC(=O)O`, the Potency entry with CP194, with CP201, in the assay on CP203, in the assay with CP211, in the assay with CP215 and in the assay with CP217 was “inactive” each time. Besides, the Potency result in the assay with CP237, in the assay on CP238, with CP247 and in the assay on CP250 was “inactive” in each case.

As to `Nc1c2c(nc3ccccc13)CCCC2O` (stereo not given), the Potency result with CP194, with CP201, with CP203, with CP211, in the assay on CP215 and in the assay on CP217 was “inactive” in each case. The Potency entry in the assay with CP237, in the assay with CP238, in the assay with CP247 and in the assay with CP250 was “inactive” each time.

In the case of `C[N+](C)(C)CCOC(N)=O`, the Potency result in the assay on CP194, in the assay on CP201, with CP203, in the assay with CP211, in the assay with CP215 and in the assay with CP217 was “inactive” throughout. In addition, the Potency result with CP237, in the assay with CP238, in the assay on CP247 and in the assay with CP250 was “inactive” each time.

Consider `CC(=O)Nc1nnc(S(N)(=O)=O)s1`, for which the Potency result with CP194, in the assay on CP201, in the assay with CP203, with CP211, with CP215 and with CP217 was “inactive” throughout. For the same compound, the Potency entry in the assay with CP237, in the assay with CP238, in the assay on CP247 and in the assay with CP250 was “inactive” in each case.

For the compound `Cc1ccc(Cl)c(Nc2ccccc2C(=O)O)c1Cl`, the Potency result in the assay with CP194, with CP201, with CP203, in the assay on CP211, with CP215 and in the assay on CP217 was “inactive” throughout. Further, the Potency result with CP238, with CP247 and in the assay with CP250 was “inactive” in each case.

As for `CNC1(C)C2CCC(C2)C1(C)C` (stereo not given), the Potency result in the assay on CP194, in the assay on CP201, in the assay with CP203, in the assay with CP211, with CP215 and in the assay with CP217 was “inactive” throughout. For the same compound, the Potency entry in the assay on CP238, in the assay on CP247 and with CP250 was “inactive” each time. In addition, the Potency in the assay with CP237 is 7.94 µM (active).

On to `Cc1cc(C)c(/C=C2\C(=O)Nc3ccccc32)[nH]1`, for which the Potency entry in the assay on CP194, with CP201, in the assay with CP211, in the assay on CP215, in the assay with CP217 and in the assay on CP237 was “inactive” throughout. Moreover, the Potency result with CP238, in the assay with CP247 and in the assay on CP250 was “inactive” in each case.

As for `COC(=O)C1=C(C)NC(C)=C(C(=O)OC(C)(C)CN(C)CCC(c2ccccc2)c2ccccc2)C1c1cccc([N+](=O)[O-])c1` (stereo not given), the Potency in the assay with CP194 is 3.79 µM (active); in the assay on CP201, 6.01 µM (active); in the assay with CP211 it was 4.78 µM (active); in the assay on CP215, 4.78 µM (active); with CP217 it was 3.16 µM (active); with CP237 it was 2.51 µM (active). The results for the Potency in the assay with CP238, in the assay with CP247 and in the assay with CP250 were 3.98 µM (active), 3.16 µM (active) and 3.55 µM (active), respectively.

For the compound `NC1=NCC2c3ccccc3Cc3ccccc3N12` (stereo not given), the Potency entry in the assay on CP194, in the assay on CP201, in the assay with CP211, with CP217, with CP237 and in the assay with CP238 was “inactive” each time. Also, the Potency result in the assay on CP247 and with CP250 was “inactive” each time.
